Results as given in PubChem BioAssay (NCATS).
Inconclusive results are not listed. A number with no mark means an inactive call. Calls follow the shape of the dose curve; as a rule, active = well fitted cell-killing curve with a large enough effect; inconclusive = small, poorly fitted or top-dose-only effect; inactive = flat fitted curve, though single readings scatter.

Test: Cell Viability - LYMP1-002 - Assay at 40 hr (AID 994);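 also: 0% = DMSO only and full inhibition = 92 µM tetraoctylammonium bromide; nearly all actives have a fitted effect of over 60% in size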
Conditions: LYMP1-002 lymphoblastoid cell viability; series mostly up to 92.2 µM; viability change, negative = cytotoxic: at the top concentration
Excerpt: NIH Chemical Genomics Center [NCGC]
NIH Molecular Libraries Screening Centers Network [MLSCN]
National Institutes of Environmental Health Sciences [NIEHS]
National Toxicology Program [NTP]
We have developed a 1536-well cell-based assay for quantitative high throughput screening (qHTS) against a number of cell lines to determine in vitro cytotoxicity of small molecules. This particular assay uses a human lymphoblastoid cell line (LYMP1-002) purchased from Coriell Institute for Medical Research.
NCGC Assay Protocol Summary:
The CellTiter-Glo luminescent cell viability assay (Promega) is a homogeneous method to measure the number of viable cells in culture. The end point readout of this assay is based on quantitation of intracellular ATP, an indicator of metabolic activity, using the luciferase reaction. Luciferase catalyzes the oxidation of beetle Luciferin to oxyluciferin and light in the presence of ATP. The luminescent signal is proportional to amount of ATP present.
Using the CellTiter-Glo luminescent cell viability assay, the amount of cellular ATP was measured in the lymphoblastoid cell line with complete culture medium following compound treatment for 40 hours. The assay was performed in opaque white Kalypsys 1536-well plates. In the screen, tetraoctylammonium bromide was used as positive control. Library compounds were measured for their ability to cause acute toxicity in the cell line, as reflected by a decrease in intracellular ATP levels, in a concentration-dependent manner. […] AC50 values were determined from concentration-response data modeled with the standard Hill equation.
qHTS protocol for CellTiter Glo lymphoblastoid cellular assay
[Step] [Parameter] [Value] [Description]
1. Reagent; 5 uL; 2500 lymphoblastoid cells/well
2. Time; 5 hr; 37 C incubation
4. Controls; 23 nL; Tetraoctylammonium bromide 6.4pM to 92 uM
5. Time; 40 hr; 37 C incubation
6. Reagent; 5 uL; CellTiter Glo reagent
7. Time; 30 min; Room Temperature
8. Detection; Luminescence; Viewlux plate reader
Keywords: cell viability, cytotoxicity, lymphoblastoid cell line, luminescence, NTPHTS, NTPHTS_NCGC, NIEHS, DSSTox, MLSMR, MLSCN, NIH Roadmap, qHTS, NCGC

Structure (SMILES) | viability change, negative = cytotoxic [%]
C=CCCC | -9.42
NCCCCCCN | -4.71
O=C(O)c1ccc(Cl)c(Cl)c1 | -1.43
C=CCCCCCC | -2.78
C=C(C)C(=O)OC | -7.14
Cc1cc(C)c(N)cc1C | -6.11
FC(F)(F)c1cccc(Cl)c1 | -5.76
CC(C)(c1cc(Br)c(OCC(Br)CBr)c(Br)c1)c1cc(Br)c(OCC(Br)CBr)c(Br)c1 (stereo not given) | -2.4
C=C(C)C(=O)OCC(C)O (stereo not given) | -12.1
Cc1cccc(C(=O)O)c1 | 4.1
CCCCCCO | -2.62
C=C(C)C(=O)OCC(C)C | -6.43
ICCc1ccccc1 | -15
COC(=O)CC#N | -5.67
CCOC(C)(C)C | 4.96
Cc1nc2ccc(Cl)cc2[nH]1 | 0.0279
C1CCCC1 | -0.797
Fc1ccccc1 | -1.9
CNC(=O)c1ccccc1 | -1.14
c1ccc2c(c1)Oc1ccccc1S2 | -8.62

Structure (SMILES) | viability change, negative = cytotoxic [%]
O=c1[nH][nH]c(=O)c2cc([N+](=O)[O-])ccc12 | -19.6
O=[N+]([O-])c1ccc2nc[nH]c2c1 | -6.64
c1ccc(Nc2ccccc2)cc1 | -7.24
CC=C(Cl)Cl | -2.84
C1CCOC1 | -0.724
NC(N)=S | -1.72
CC(C)N(C)C | 1.06
COc1cccc2sc(N)nc12 | 1.65
C[C@@H]1CC2(OC[C@]3(C)O[C@H]23)O[C@H]2C[C@@]3(C)[C@@H]4CC[C@H]5C(C)(C)C(O[C@@H]6OC[C@@H](O)[C@H](O)[C@H]6O)CC[C@@]56C[C@@]46CC[C@]3(C)[C@@H]12 (stereo not given in full) | -29.7
CCOCCO | -1.11
CCC(C)(C)C(=O)O | -2.39
CC/C(C)=N/O | -4.27
CC(C)=CCC/C(C)=C/C=O | 0.718
CC=O | -3.5
CCOc1cc(OCC)c(C(C)=O)cc1OCC | -11.9
COC(=O)c1ccccc1 | -4.28
CC(=O)Nc1ccccc1C | -2.23
Cc1cc([N+](=O)[O-])ccc1N | -3.2
Cc1cc(C2(c3cc(C)c(O)cc3C)OS(=O)(=O)c3ccccc32)c(C)cc1O | -16.5
CCCCOCCOCCSC#N | -2.8
